Screening data from PubChem.
Sampled rows, rich in hits. Any-hit rate of the full collection: about 19%.
IL1B secr inh = inhibitors of inflammasome signaling (IL-1 beta secretion); THP-1 LPS/ATP IL-1B secretion, AlphaLISA, 16 h; hits give low values; AID 743279; activity change, % at 57.5 µM; 4.7% of 360,000 active; in the data active = activity change below about -50%; inconclusive = mostly about -30% to -49%
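THP-1 cells pretreated 1 hr with compounds (up to 57.5 uM final), then stimulated with LPS (250 ng/mL final) plus ATP (1.25 mM final); secreted IL-1B measured by AlphaLISA after 16 hr, decreased signal indicating inhibition.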
DT40 TDP1 CPT = growth inhibition of DT40 Tdp1-/-;hTDP1 cells with camptothecin (screen for TDP1 inhibitors). chicken DT40 Tdp1-/-;hTDP1 cells + 20 nM CPT, ATP luminescence, 48 h. 12% of 420,000 active. AID 686979. Potency, µM (titrated, usually from 46.2 µM), inactives show at the highest dose activity change, negative = growth inhibition, actives largely listed as inhibitors; note: potency is the fitted concentration of half-maximal effect; nearly all actives have a fitted effect of over 55% in size
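Cell growth measured by CellTiter-Glo luminescence after a minimum 48 h, 37 C compound exposure with 20 nM CPT in Tdp1-knockout DT40 cells stably expressing hTDP1, seeded 400/well; qHTS titration format.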
HT1080-NT tox = kills 2HG-producing HT-1080-NT fibrosarcoma cells; Potency, µM (doses to about 46.1 µM), for the others: at the highest dose activity, negative = less viability, hits mostly cytotoxic; HT-1080-NT fibrosarcoma viability, CellTiter-Glo ATP luminescence, 48 h; 1.6% of 360,000 active;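 note: NT is the 2HG producing partner of a matched IDH1 knockdown line; potency is the fitted concentration of half-maximal effect; 0% = DMSO-treated cells and -100% = media-only wells without cells; nearly all actives have a fitted effect of over 55% in size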
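A 48-hour cytotoxicity screen used HT-1080-NT cells plated 2 hours before compound delivery. ATP-based CellTiter-Glo luminescence measured viability, normalized to DMSO and no-cell controls.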
HT1080 IDH1KD tx = kills HT-1080 cells with IDH1 knockdown. Potency, µM (top dose mostly 46.1 µM), without a hit: at the highest dose activity, negative = toxicity, hits mostly cytotoxic. 2% of 360,000 active. HT-1080 IDH1 knockdown viability, ATP luminescence, 48 h;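 note: potency is the fitted concentration of half-maximal effect; 0% = DMSO wells and -100% = cell-free medium wells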
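CellTiter-Glo luminescence after 48 h compound exposure at 37 degrees C of IDH1-knockdown HT-1080 cells in 5% FBS RPMI. %Activity scaled between DMSO wells and cell-free media wells, with curves fitted and assigned curve classes.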
DT40 TDP1 no CPT = qHTS for Inhibitors of human tyrosyl-DNA phosphodiesterase 1 (TDP1): qHTS in cells in absence of CPT | AID 686978, 2013 | DT40 Tdp1-/- hTDP1 cells, no CPT, ATP luminescence, 48 h | 15% of 420,000 active | Potency, µM (top dose mostly 46.2 µM), inactives show at the highest dose activity change, negative = growth inhibition, most hits filed as inhibitors; note: potency is the fitted concentration of half-maximal effect; nearly all actives have a fitted effect of over 55% in size
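Chicken DT40 Tdp1-/- cells stably complemented with human TDP1 were seeded at 400 cells/well with DMSO in place of 20 nM camptothecin. After compound pinning, cells grew at least 48 hr at 37 °C; viability read by CellTiter-Glo luminescence.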
ELG1 repair inh = inhibitors of ELG1-dependent DNA repair in HEK293T cells; HEK293T ELG1-luciferase reporter, luminescence, 16 h; DNA damage induced by 5-fluorouridine; Potency, µM (doses to about 46.1 µM), without a hit: top-dose activity change, negative = inhibition, actives largely listed as inhibitors; 2.3% of 330,000 active; AID 504467; note: potency is the fitted concentration of half-maximal effect; nearly all actives have a fitted effect of over 55% in size
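Quantitative HTS, concentration-response format. 2,000 cells/well co-treated with 5-fluorouridine and compound, 16 hr in 5% CO2 at 37 °C; ONE-Glo luminescence read after 30 min.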
Starred values were filed as active, the others as inactive; i = inactive; ? = inconclusive; . = no result shown; ! = repeats disagree; [ ] = remark or other dose. Unless noted, calls come from the whole dose curve; as a rule, active = well fitted curve in the direction sought with a large enough effect; inconclusive = small, poorly fitted or top-dose-only effect, or another doubt; inactive = no such curve, though single readings can be large; an effect the other way counts as inactive or inconclusive. Unless noted, % is set by controls: 0 for no effect and ±100 for the full control effect.

SMILES	IL1B secr inh	DT40 TDP1 CPT	HT1080-NT tox	HT1080 IDH1KD tx	DT40 TDP1 no CPT	ELG1 repair inh
COc1cccc(COCCN2CCN(S(=O)(=O)c3ccc(C)cc3)CCC2=O)c1	-20	?	1%	-14%	?	0%
C[C@H](NC(=O)c1nc[nH]c1C(=O)N[C@H](C)c1ccccc1)C(=O)OC(C)(C)C	2	15µM*	8%	0%	?	?
O=C1CCCN1CCCNc1nc2c(S(=O)(=O)c3ccc(Br)cc3)nnn2c2ccccc12	-13	?	2%	-1%	8%	-7%
Cc1sc2c(c1C)c(=O)n(-c1ccc(Cl)cc1)c(=O)n2CC(=O)c1ccccc1	.	-18%	.	.	-16%	.
CC(C)(C)N(NC(=O)Nc1ccc(Cl)c(Cl)c1)C(=O)c1ccccc1	-51*	18µM*	21µM*	18µM*	18µM*	-20%
Cc1cccc(OCCCC(=O)N2CCCc3ccccc32)c1C	-10	?	-2%	-12%	-22%	-13%
O=C(NNC(=O)C(c1ccccc1)c1ccccc1)c1ccccc1O	49	18µM*	-16%	?	?	.
COc1ccc(CNC(=O)c2ccc(N3CCOCC3)c([N+](=O)[O-])c2)cc1	-4	?	-23%	-10%	-20%	-20%
CC(C)(C)NC(=O)CCN(/N=C/c1ccccc1)C1=NS(=O)(=O)c2ccccc21	34	?	5%	-3%	16µM*	-20%
COc1ccc(-c2cc(C(=O)Nc3c(C(=O)c4ccc(C)c(F)c4)oc4ccccc34)no2)cc1	.	-9%	.	.	-13%	.
N#CC1=C(N)Oc2cc3c(cc2C1c1ccc(Cl)cc1)OCO3 (configuration not stated)	-2	?	0%	?	?	?
COc1ccc(NC(=O)c2cc(C3CCCCN3C(=O)c3ccc(Cl)cc3)on2)c(C)c1 (configuration not stated)	-16	?	-7%	-6%	?	.
CCC1Nc2ncnc(N3CCN(c4ccccc4)CC3)c2N(Cc2ccc(OC)cc2)C1=O (configuration not stated)	-15	?	?	-8%	?	2%
O=C(O)c1ccccc1/C=N/NC(=O)c1cc(-c2ccco2)nc2ccccc12	42	1%	-28%	?	1%	0%
COC(=O)/C(=C\Nc1ccc(Cl)cc1Cl)NC(=O)c1ccccc1	-13	-28%	-6%	0%	?	.
CCCc1cc(=O)[nH]c(SCC(=O)Nc2nc(-c3ccccc3)cs2)n1	57	?	-12%	-5%	?	21%
CCCCn1c(SCC(=O)N2c3ccccc3Sc3ccccc32)nc2c1c(=O)n(C)c(=O)n2C	?	?	-29%	?	26µM*	?
COCCNc1ncnc2ccc(-c3c(C)noc3C)cc12	.	12µM*	.	.	?	.
COc1cc(NC(=O)Cn2ncc3c2-c2ccccc2OC3)cc(OC)c1OC	12	?	7%	-9%	?	-19%
Cc1sc2nc(SCC(=O)N(C)Cc3ccccc3)n(-c3ccccc3)c(=O)c2c1C	10	?	0%	2%	?	-1%
CCOc1ccc(-c2csc(/C(C#N)=C/c3ccc(Br)cc3)n2)cc1	.	-9%	.	.	-17%	.
Brc1ccc(CNc2ccc3ncccc3c2)cc1	-13	21µM*	-10%	-10%	12µM*	?
CCOC(=O)/C(C#N)=C/c1cc2ccc(C)cc2nc1Cl	24	4.1µM*	0%	-2%	2.9µM*	?
CCN(CC)c1ccc(-c2nc(-c3ccncc3)no2)cc1[N+](=O)[O-]	.	13µM*	.	.	15µM*	.
O=C(Nc1nncs1)C1CC(=O)N(C2CCCC2)C1 (configuration not stated)	28	11%	3%	1%	13%	3%
SMILES	IL1B secr inh	DT40 TDP1 CPT	HT1080-NT tox	HT1080 IDH1KD tx	DT40 TDP1 no CPT	ELG1 repair inh
OC(c1ccc(Cl)c(F)c1)c1ncc(-c2ccccc2C(F)(F)F)[nH]1 (configuration not stated)	32	?	-19%	0%	?	.
CCN(CC)CCN1CNC(=S)NC1	6	2%	-1%	-2%	-19%	.
CC(C)CC1C(=O)N(Cc2cn(CC3CCCCC3)nn2)CCS(=O)(=O)N1Cc1ccc(-c2ccc(Cl)c(Cl)c2)cc1 (configuration not stated)	-11	?	?	-29%	16µM*	.
c1ccc(C2Nc3ccccc3-c3nc4ccccc4n32)cc1 (configuration not stated)	?	?	1%	-5%	?	?
Cc1ccc(NC(=O)Nc2ccccc2F)cc1S(=O)(=O)N1CCOCC1	9	?	0%	2%	?	21µM*
CCN(CC)S(=O)(=O)c1ccc2c(c1)N(CC(=O)NCCc1ccc(OC)c(OC)c1)C(=O)CO2	.	-27%	.	.	-27%	.
COC(=O)c1oc2ccccc2c1NC(=O)/C=C/C(=O)O	1	-8%	25%	20%	-2%	16%
COc1cccc(-c2nc(-c3ccccc3)c(-c3ccccc3)[nH]2)c1OCC(=O)O	11	-8%	-4%	-12%	-25%	-1%
CCOC(=O)c1cc(-c2ccc(/C=C3/C(=O)N(c4ccc(C(=O)O)cc4)N=C3C)o2)ccc1Cl	11	?	?	-6%	15µM*	-27%
Cc1ccc(S(=O)(=O)N2CCCCC2)cc1C(=O)Nc1ccccn1	i	-5%	7%	2%	1%	-1%
CCOC(=O)C1(C)/C(=N/Nc2ccccc2OC)C(=O)C(=O)N1c1ccccc1 (configuration not stated)	2	23µM*	-12%	-16%	13µM*	-12%
COc1cc(-c2[nH]ncc2CN2CCN(Cc3cccs3)CC2)cc(OC)c1OC	40	18µM*	-19%	-25%	21µM*	12%
CSc1sc(C(=O)NC(=O)NCc2ccncc2)c(C)c1-c1ccon1	-13	?	-5%	-3%	16µM*	?
